PubChem BioAssay (NCATS)
“And” between values parts separate entries of the source, which are not always exact repeats. Identical values can stand only once. Inconclusive results are not listed. The source made the active and inactive calls. Calls come from the whole dose curve.

assay: Cytotoxicity counterscreen for inhibitors of SARS-CoV-2 cell entry (AID 1645845); conditions: cell viability (SARS-CoV-2 entry assay cells); series mostly up to 57.1 µM; activity change, negative = cytotoxicity: at the top concentration; note: nearly all actives have a fitted effect of over 50% in size; for activity change, negative = cytotoxicity: % is set by controls: 0 for no effect and ±100 for the full control effect
Method in brief: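 Counterscreen run in the same HEK293-ACE2 line as the pseudotyped-particle entry assay, without particles. Viability after 48 h at 37 C was read as ATP luminescence, scaled between cell-containing and cell-free wells.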
Potency is the fitted concentration of half-maximal effect.

| Compound | activity change, negative = cytotoxicity | outcome | Potency |
| --- | --- | --- | --- |
| COc1ccc(CC2SC(=O)NC2=O)cc1C(=O)NCc1ccc(C(F)(F)F)cc1 (stereo unspecified) | 4.37% (inactive) |  |  |
| CC1(C)Cc2c(-c3ccccc3)c(-c3ccc(Cl)cc3)c(CC(=O)O)n2C1 |  | inactive |  |
| CC(C)(C)C(O)/C=C/c1ccc2c(c1)OCO2 (stereo unspecified) | -1.96% (inactive) |  |  |
| CCCCC(CC)COC(=O)c1ccc(N(C)C)cc1 (stereo unspecified) |  | inactive |  |
| O=C(Nc1ccc(OC(F)(F)F)cc1)c1sccc1NCc1ccnc2ccccc12 | -28% (inactive) |  |  |
| Cc1ccccc1N=Nc1ccc(N=Nc2c(O)ccc3ccccc23)c(C)c1 |  | inactive |  |
| CCOC(=O)c1c(C)n(C)c2ccc(O)cc12 |  | inactive |  |
| O=C(O)c1ccc2cc(-c3ccc(O)c(C45CC6CC(CC(C6)C4)C5)c3)ccc2c1 |  |  | 3.16 µM (active) |
| O=C(O)CCc1ccc(NCc2cccc(Oc3ccccc3)c2)cc1 |  | inactive |  |
| CC1=NN(c2ccccc2)C(=O)C1 |  |  | inactive |
| CCN1CCN(c2cc3c(cc2F)c(=O)c(C(=O)O)cn3C2CC2)CC1 | 0.104% (inactive) |  |  |
| C#Cc1cccc(Nc2ncnc3cc(OC)c(OCCCCCCC(=O)NO)cc23)c1 |  |  | 10 µM (active) |
| c1ccc2[nH]ccc2c1 |  | inactive |  |
| CN[C@@H](C)C(=O)N[C@H]1CCCC[C@H]2CC[C@@H](C(=O)N[C@@H](c3ccccc3)c3cn(CCCCc4ccc(CCCCn5cc([C@@H](NC(=O)[C@@H]6CC[C@@H]7CCCC[C@H](NC(=O)[C@H](C)NC)C(=O)N76)c6ccccc6)nn5)cc4)nn3)N2C1=O | -9.37% (inactive) |  |  |
| COc1cc2c(Oc3ccc(NC(=O)C4(C(=O)Nc5ccc(F)cc5)CC4)cc3F)ccnc2cc1OCCCN1CCOCC1 |  |  | 31.6 µM (active) |
| COc1c(Cl)cc2c([nH]c3cnccc32)c1NC(=O)c1cccnc1C | -5.81% (inactive) |  |  |
| CCCCCCCCCCCCCC(=O)OC(C)C |  | inactive |  |
| COc1cc2c(cc1OC)CC(=O)N(CCCN(C)C[C@H]1Cc3cc(OC)c(OC)cc31)CC2 |  |  | inactive |
| O=C(NCCCNc1nc(Nc2cccc(NC(=O)N3CCCC3)c2)ncc1I)c1cccs1 | 3.7% (inactive) |  |  |

| Compound | activity change, negative = cytotoxicity | outcome | Potency |
| --- | --- | --- | --- |
| C1Cc2[nH]nc(-c3nn[nH]n3)c2C1 |  | inactive |  |
| CC(C)(C)C(=O)Oc1ccc2c(c1)nc(NC(=O)c1cccc([N+](=O)[O-])c1)n2CCCO |  | inactive |  |
| CC(C)(C)NCC(O)c1ccc(O)c(CO)c1 (stereo unspecified) |  |  | inactive |
| [O-][n+]1cccc(/C(Cl)=N/OC[C@@H](O)CN2CCCCC2)c1 | -4.86% (inactive) |  |  |
| COc1cccc(OC)c1-c1cc(C(=O)NC2(C(=O)O)C3CC4CC(C3)CC2C4)nn1-c1ccnc2cc(Cl)ccc12 (stereo unspecified) | -6.53% (inactive) |  |  |
| COc1cc2nc(-c3ccc(N4CCN(C)CC4)cc3)nc(NCCN3CCOCC3)c2cc1OC | -4.16% (inactive) |  |  |
| CC(=O)NC(C)c1ccc(Oc2ccc(OC(C)C)cc2)cc1 (stereo unspecified) | 1.42% [at 114 µM] (inactive) |  |  |
| CC(C)[C@H](CO)Nc1nc(Nc2ccc(C(=O)O)c(Cl)c2)c2ncn(C(C)C)c2n1 | -11% (inactive) |  |  |
| CCOC(=O)c1c(C(C#N)=CN)c2ccc(Cl)c(Cl)c2n1C | 1.38% (inactive) |  |  |
| Cc1cc(C(=O)NNCc2ccccc2)no1 |  | inactive [at 114 µM] |  |
| CS(=O)(=O)Oc1ccc2c(NC(N)=O)c(C(=O)c3ccc(Cl)cc3Cl)oc2c1 |  | inactive |  |
| O=C1C(Cl)=C(NCCN2CCOCC2)C(=O)c2ncccc21 |  |  | 28.2 µM (active) |
| CC(=O)Oc1ccccc1C(=O)O |  |  | inactive |
| Cc1ccc(C(=O)Nc2cccc(C(F)(F)F)c2)cc1-c1ccc2nc(NCCN3CCOCC3)ncc2c1 | -18.6% (inactive) |  |  |
| Cc1cc2c(cc1C1(c3ccc(C(=O)O)cn3)CC1)C(C)(C)CCC2(C)C |  | inactive |  |
| Cc1cc(SCc2sc(-c3ccc(C(F)(F)F)cc3)nc2C)ccc1OCC(=O)O |  | inactive |  |
| N#Cc1ccc(NC(=O)Nc2ccccc2Br)c2n[nH]nc12 |  | inactive |  |
| CNCc1ccc(-c2[nH]c3cc(F)cc4c3c2CCNC4=O)cc1 |  |  | inactive |
| Cn1cncc1[C@@](N)(c1ccc(Cl)cc1)c1ccc2c(c1)c(-c1cccc(Cl)c1)cc(=O)n2C |  |  | inactive |

assay: Primary qHTS to identify inhibitors of SARS-CoV-2 cell entry (AID 1645846); conditions: SARS-CoV-2 pseudovirus cell entry assay, luminescence; activity change, negative = inhibition: at 57.1 µM (top of the series) unless noted; series mostly up to 57.1 µM; note: nearly all actives have a fitted effect of over 45% in size
Method in brief: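 HEK293-ACE2 (Expi293F, stable hACE2), 1500 cells/well, o/n 37C; cpd 23 nL pin, 1 h; MLV-PP w/ SARS-CoV-2-S (Wuhan-Hu-1, Δ19 C-term); 48 h 37C; Bright-Glo luminescence; normalized vs S-PP and bald PP.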

| Compound | activity change, negative = inhibition | Potency | outcome |
| --- | --- | --- | --- |
| COc1ccc(CC2SC(=O)NC2=O)cc1C(=O)NCc1ccc(C(F)(F)F)cc1 (stereo unspecified) | -1.76% |  |  |
| CC1(C)Cc2c(-c3ccccc3)c(-c3ccc(Cl)cc3)c(CC(=O)O)n2C1 | -28.3% |  |  |
| CC(C)(C)C(O)/C=C/c1ccc2c(c1)OCO2 (stereo unspecified) | -17.5% |  |  |
| CCCCC(CC)COC(=O)c1ccc(N(C)C)cc1 (stereo unspecified) | 4.94% |  |  |
| O=C(Nc1ccc(OC(F)(F)F)cc1)c1sccc1NCc1ccnc2ccccc12 | -18% |  |  |
| Cc1ccccc1N=Nc1ccc(N=Nc2c(O)ccc3ccccc23)c(C)c1 | -23% |  |  |
| CCOC(=O)c1c(C)n(C)c2ccc(O)cc12 | -9.91% |  |  |
| O=C(O)c1ccc2cc(-c3ccc(O)c(C45CC6CC(CC(C6)C4)C5)c3)ccc2c1 |  | 1.58 µM (active) |  |
| O=C(O)CCc1ccc(NCc2cccc(Oc3ccccc3)c2)cc1 | -10.2% |  |  |
| CC1=NN(c2ccccc2)C(=O)C1 | 0.769% and -7.18% |  |  |
| CCN1CCN(c2cc3c(cc2F)c(=O)c(C(=O)O)cn3C2CC2)CC1 |  |  | inactive |
| C#Cc1cccc(Nc2ncnc3cc(OC)c(OCCCCCCC(=O)NO)cc23)c1 |  |  | inactive |
| c1ccc2[nH]ccc2c1 |  |  | inactive |
| CN[C@@H](C)C(=O)N[C@H]1CCCC[C@H]2CC[C@@H](C(=O)N[C@@H](c3ccccc3)c3cn(CCCCc4ccc(CCCCn5cc([C@@H](NC(=O)[C@@H]6CC[C@@H]7CCCC[C@H](NC(=O)[C@H](C)NC)C(=O)N76)c6ccccc6)nn5)cc4)nn3)N2C1=O | -12% |  |  |
| COc1cc2c(Oc3ccc(NC(=O)C4(C(=O)Nc5ccc(F)cc5)CC4)cc3F)ccnc2cc1OCCCN1CCOCC1 |  | 8.91 µM (active) |  |
| COc1c(Cl)cc2c([nH]c3cnccc32)c1NC(=O)c1cccnc1C | -30.2% |  |  |
| CCCCCCCCCCCCCC(=O)OC(C)C |  |  | inactive |
| COc1cc2c(cc1OC)CC(=O)N(CCCN(C)C[C@H]1Cc3cc(OC)c(OC)cc31)CC2 | -5.42% and -13.8% |  |  |
| O=C(NCCCNc1nc(Nc2cccc(NC(=O)N3CCCC3)c2)ncc1I)c1cccs1 |  |  | inactive |

| Compound | activity change, negative = inhibition | Potency | outcome |
| --- | --- | --- | --- |
| C1Cc2[nH]nc(-c3nn[nH]n3)c2C1 | 4.96% |  |  |
| CC(C)(C)C(=O)Oc1ccc2c(c1)nc(NC(=O)c1cccc([N+](=O)[O-])c1)n2CCCO | -6.43% |  |  |
| CC(C)(C)NCC(O)c1ccc(O)c(CO)c1 (stereo unspecified) |  | inactive |  |
| [O-][n+]1cccc(/C(Cl)=N/OC[C@@H](O)CN2CCCCC2)c1 |  |  | inactive |
| COc1cccc(OC)c1-c1cc(C(=O)NC2(C(=O)O)C3CC4CC(C3)CC2C4)nn1-c1ccnc2cc(Cl)ccc12 (stereo unspecified) |  |  | inactive |
| COc1cc2nc(-c3ccc(N4CCN(C)CC4)cc3)nc(NCCN3CCOCC3)c2cc1OC | -14.2% |  |  |
| CC(=O)NC(C)c1ccc(Oc2ccc(OC(C)C)cc2)cc1 (stereo unspecified) | -26.1% [at 114 µM] |  |  |
| CC(C)[C@H](CO)Nc1nc(Nc2ccc(C(=O)O)c(Cl)c2)c2ncn(C(C)C)c2n1 | -17.7% |  |  |
| CCOC(=O)c1c(C(C#N)=CN)c2ccc(Cl)c(Cl)c2n1C | -10.2% |  |  |
| Cc1cc(C(=O)NNCc2ccccc2)no1 | -26.2% [at 114 µM] |  |  |
| CS(=O)(=O)Oc1ccc2c(NC(N)=O)c(C(=O)c3ccc(Cl)cc3Cl)oc2c1 |  |  | inactive |
| O=C1C(Cl)=C(NCCN2CCOCC2)C(=O)c2ncccc21 |  | 11.2 µM (active) |  |
| CC(=O)Oc1ccccc1C(=O)O |  |  | inactive |
| Cc1ccc(C(=O)Nc2cccc(C(F)(F)F)c2)cc1-c1ccc2nc(NCCN3CCOCC3)ncc2c1 |  | 31.6 µM (active) |  |
| Cc1cc2c(cc1C1(c3ccc(C(=O)O)cn3)CC1)C(C)(C)CCC2(C)C |  |  | inactive |
| Cc1cc(SCc2sc(-c3ccc(C(F)(F)F)cc3)nc2C)ccc1OCC(=O)O |  |  | inactive |
| N#Cc1ccc(NC(=O)Nc2ccccc2Br)c2n[nH]nc12 |  |  | inactive |
| CNCc1ccc(-c2[nH]c3cc(F)cc4c3c2CCNC4=O)cc1 | -28.3% |  |  |
| Cn1cncc1[C@@](N)(c1ccc(Cl)cc1)c1ccc2c(c1)c(-c1cccc(Cl)c1)cc(=O)n2C | -13% |  |  |
